From PubChem
Most compounds without a hit are left out; they make up all but 28% or so of the library.
CYP2C19 act: activators of human cytochrome P450 2C19; AID 1025; P33261; activation factor at 5 µM; recombinant CYP2C19, luciferin-H EGE luminescence; hits give high values; 0 = fully inhibited enzyme, 1 = untreated enzyme; 96,000 tested, under 10 active;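 active = activation factor of at least 2 at 5 µM in the primary screen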;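 note: 0 = wells with 2.5 mM tranylcypromine and 1 = vehicle-only wells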
CYP2C19 inhib: human CYP2C19 inhibition. P33261. CYP2C19 Supersomes, luciferin-H EGE luminescence, 30 min. inhibition, % at 5 µM. hit rate 21% among 96,000;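 active = CYP2C19 inhibition above a set limit at 5 µM in the primary screen, cut at about 50% in these data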;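 note: plate controls were negative control wells for no effect and 2.5 mM tranylcypromine positive control for full effect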
CYP2C9 activ: CYP2C9 (human) activation. P11712. recombinant CYP2C9, luciferin-H conversion, luminescence; hits give high values; factor 1 = untreated enzyme, 0 = blocked. activation factor at 5 µM. hit rate 1.4% among 96,000;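 active = activation factor of 2 or more for CYP2C9 at a 5 µM dose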;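 note: 0 = sulfaphenazole-blocked wells and 1 = vehicle-only wells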
CD11b adhes enh: enhancers of human CD11b/CD18 binding to fibrinogen | P05107+P11215 | K562 CD11b/CD18 adhesion to fibrinogen, ATPlite luminescence | activation, % at 10 µM | hit rate 0.07% among 93,000 | AID 1499;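 active = 10 µM primary screen giving 50% or more activity, confirmed by 40% or more on retest at that dose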
CYP2C9 inhib: inhibitors of human CYP2C9; P11712; CYP2C9 Supersomes, luciferin-H conversion, luminescence; inhibition, % at 5 µM; hit rate 20% among 96,000;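 active = blocking of liver enzyme CYP2C9 beyond about 50% at 5 µM, limit read from the data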
CD11b adhes inh: CD11b/CD18-fibrinogen binding inhibition; P05107+P11215; K562 CD11b/CD18 adhesion to fibrinogen, ATPlite luminescence; Mn2+ added to activate the integrin; inhibition, % at 10 µM; hit rate 0.54% among 93,000;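 active = primary inhibition of 50% or more at 10 µM, then 40% or more on retest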
Numbers without * were called inactive; nt = no result given.

SMILES	CYP2C19 act	CYP2C19 inhib	CYP2C9 activ	CD11b adhes enh	CYP2C9 inhib	CD11b adhes inh
COc1ccc2c(c1)C(C1C(=O)CCCC1=O)c1ccccc1O2 (centres undefined)	1	3	0.4	nt	64*	nt
COc1ccc(NC(=O)CSc2nc(C)cc(C(F)(F)F)n2)cc1	0.4	65*	1.6	nt	-59	nt
CCn1c2ccccc2c2cc(N)ccc21	0.1	93*	0.8	6	19	-7
O=C(Nc1cccc(O)c1)c1ccc(Br)c(S(=O)(=O)N2CCCCC2)c1	1	0	1	2	5	7
CCOC(=O)c1sc(NS(=O)(=O)c2ccc(NC(C)=O)cc2)nc1C	0.8	15	0.6	-3	45	2
CCN(CCCNC(=O)Cn1ncc2c(=O)oc3ccccc3c21)c1cccc(C)c1	0.4	64*	0.3	-2	70*	6
O=S(=O)(c1cccc2cccnc12)N(CCO)CCO	1.2	-17	1.4	-3	-36	1
COc1ccc(-c2nnc3n2N=C(c2cccc(Br)c2)CS3)cc1OC	0.6	36	0.6	1	44	12
CC(=O)Cc1nsc(NC(=O)c2cccs2)n1	1.1	-9	1	-2	-4	21
CCCP(=O)(CCC)CCP(=O)(c1ccccc1)c1ccccc1	nt	nt	nt	-3	nt	-2
O=C(c1cccc(F)c1)N1CCN(c2cccc(Cl)c2)CC1	0.1	94*	0.1	-1	86*	-12
NC(=O)CSc1nnc(Cc2cccs2)n1C1CCCCC1	1.1	-6	1.1	-2	-11	-2
C[C@H](NC(=O)c1ccccc1Cl)C(=O)OCC(=O)N1CC2(C)CC1CC(C)(C)C2 (some centres undefined)	nt	nt	nt	2	nt	25
Cc1ccc(NC(=O)c2ccc3ccccc3n2)nc1	0.8	16	0.7	-2	29	-2
CCN1CCN(c2ncnc3c2sc2nc(N4CCOCC4)c4c(c23)CCC4)CC1	0.3	73*	0.5	-6	54*	1
Cc1cc(=O)[nH]c(SCC(=O)Nc2ccccc2C#N)c1C#N	0.4	64*	0.3	-3	71*	-1
O=Cc1cn(-c2ccccc2)nc1-c1cc2ccccc2oc1=O	1.1	-11	0.8	5	18	-8
O=C1/C(=C/c2ccccc2)CSc2sccc21	0.5	55*	0.6	-6	40	5
COc1cc(C)c(C)cc1S(=O)(=O)N1CCCCC1c1cccnc1 (centres undefined)	0.2	81*	0.8	5	24	6
O=S(=O)(Nc1cccc(-c2cn3ccsc3n2)c1)c1ccc(F)cc1	0.3	69*	0.2	-3	79*	0
COc1ccc(-n2c(COc3ccccc3)nnc2SCc2ccc(C#N)cc2)cc1	0	96*	0.1	10	93*	-6
CCn1c(CNc2ccc(F)cc2)nnc1SCC(=O)OC1CCCCC1	0.7	32	0.5	1	51*	7
O=C(Nc1ccc2c(c1)OCCO2)c1ccc(NC(=O)C2CCCO2)cc1 (centres undefined)	0.7	29	0.8	-6	23	-10
CC(C)(C)C(=O)[C@@H]1[C@@H]2C(=O)N(Cc3ccccc3)C(=O)[C@@H]2[C@H]2c3ccccc3C=CN12	0.3	74*	0.2	-4	75*	-13
Cc1nnc(SC(C)C(=O)Nc2ccc(Cl)cn2)n1Cc1ccccc1 (centres undefined)	0.5	48	0.9	0	9	-1
SMILES	CYP2C19 act	CYP2C19 inhib	CYP2C9 activ	CD11b adhes enh	CYP2C9 inhib	CD11b adhes inh
O=C(/C=C/Nc1ccc(F)cc1)c1ccco1	1	3	1	-8	3	43
CC(NC(=O)c1ccccc1NC(=O)c1ccco1)c1ccccc1 (centres undefined)	0.6	36	0.3	-2	70*	-8
COc1ccccc1N(CC(=O)Nc1ccc(F)c(F)c1)S(C)(=O)=O	0.1	88*	0.3	2	66*	6
Cc1ccc(CSc2nnc(-c3ccco3)n2N)cc1	0.9	8	1.2	-5	-19	-9
CCOc1cccc(-c2nn3c(-c4cc(C)[nH]n4)nnc3s2)c1	0.9	10	0.8	0	17	8
COc1ccccc1CC(=O)Nc1ccc(-c2noc(COc3ccc(Br)cc3)n2)cc1	1	1	1	-3	3	-2
CN(C)C(=O)CSc1nc(SCC(=O)N(C)C)n(-c2ccccc2)n1	0.9	8	1	-1	2	-48
COc1ccc(NC(=O)CSc2nnc(C)n2Cc2ccccc2)cc1	0.7	30	0.9	nt	8	nt
CCN(CC)C(=O)CSC1=C(C#N)C(c2cccs2)C=C(C)N1 (centres undefined)	0.4	60*	0.9	-2	14	-7
